NS1 function inh: inhibitors of influenza NS1 protein function. AID 2326. actives 0.4% (n = 270,000). Potency, µM (doses to about 46.1 µM), inactives show at the highest dose activity, positive = more growth; calls by dose curve; also: potency is read from the fitted curve at half-maximal effect; actives are rising curves; nearly all actives have a fitted effect of over 50% in size
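A cell-based growth assay was used: compounds that relieve NS1-induced slow growth of budding yeast raise OD600. Assay medium was yeast nitrogen base with ammonium sulphate and -URA supplement, pH 6.0, with 2% galactose.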
SARS PLP yeast: SARS-CoV PLP inhibition in yeast. S. cerevisiae expressing SARS-CoV PLpro, growth rescue. Potency, µM (top dose mostly 32.9 µM), inactives show top-dose activity, positive = growth rescue, most hits filed as activators. actives 0.19% (n = 330,000). AID 485353; calls by dose curve; also: potency is read from the fitted curve at half-maximal effect; 0% is about no effect; nearly all actives have a fitted effect of over 55% in size
Cycloheximide cs: counter-screen for Shiga toxin inhibitors: cycloheximide protein synthesis inhibition. cell reporter, cycloheximide protein synthesis inhibition counterscreen. max response, %. actives 12% (n = 300,000); in the data active = max response mostly above about 13%, no sharp cut-off; inactive = mostly below about 14%; also: read at 38.3 µM for the half of the compounds with a filed dose; 0% is about no effect
Pf growth 48h: P. falciparum growth inhibition at 48 hours (one generation); P. falciparum luciferase growth in erythrocytes, 48 h; Potency, µM (highest dose often 28.7 µM), inactives show top-dose activity change, negative = inhibition, actives largely listed as inhibitors; actives 5.9% (n = 310,000); also: potency is read from the fitted curve at half-maximal effect; % is scaled to controls: 0 for no effect and ±100 for the full control effect
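In quantitative HTS format, infected erythrocytes bearing luciferase-reporter parasites were treated for a single generation at 37 C. Luminescence after adding detection reagent served as the growth measure.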
Shiga toxin inh: Shiga toxin inhibition. actives 9.2% (n = 290,000). inhibition, % at 38.7 µM. Vero cells, Shiga toxin protein synthesis inhibition reporter; in the data active = inhibition mostly above about 28%, no sharp cut-off; inactive = mostly below about 43%; also: 0% is about no effect
Pf growth 96h: P. falciparum growth inhibition at 96 hour, primary screen for plastid delayed-death inhibitors | P. falciparum luciferase reporter growth, 96 h | Potency, µM (top dose mostly 28.7 µM), without a hit: at the top dose activity change, negative = inhibition, hits mostly inhibitors | actives 6.9% (n = 320,000); also: potency is read from the fitted curve at half-maximal effect; % is scaled to controls: 0 for no effect and ±100 for the full control effect
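Delayed-death screen, second-generation endpoint: infected erythrocytes, 2% hematocrit, 0.05% parasitemia final; 96 hours at 37 C, 5% CO2; luciferase detection reagent; luminescence decrease equals reduced growth.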
An asterisk follows results filed as active; ? = inconclusive; nt = no result shown; [ ] = dose if it differs, or a comment. Only some compounds are listed: those with a hit (about 21% of all), similar ones and a draw of the others. Unless noted, calls follow the shape of the dose curve; as a rule, active = well fitted inhibition curve with a large enough effect; inconclusive = small, poorly fitted or top-dose-only effect, or another doubt; inactive = no such curve, though single readings can be large or run the other way.

SMILES | NS1 function inh | SARS PLP yeast | Cycloheximide cs | Pf growth 48h | Shiga toxin inh | Pf growth 96h
CCN(CC)S(=O)(=O)c1ccc(OC)c(NC(=O)C(C)Oc2ccc3c(C)cc(=O)oc3c2)c1 (stereo not given) | 19% | 2% | -2 | 1.9µM* | -10 | 9.3µM*
COC(=O)C1=CN(Cc2cccs2)C=C(C(=O)OC)C1c1cccc(O)c1 | -8% | 1% | -1 | -21% | -16 | ?
Cc1nn(-c2ccc(Cl)c(Cl)c2)c(=O)c2ccccc12 | 22% | 3% | -5 | 94% | 12 | nt
CCC(C(=O)NCc1ccco1)N(C(=O)CNS(=O)(=O)c1ccc(C)cc1)c1ccccc1F (stereo not given) | 2% | 0% | -6 | ? | 0 | -6%
COc1ccc(-c2cc(C(=O)N3CCCC3)c3ccccc3n2)cc1OC | 0% | ? | 19 | ? | -6 | -20%
CCCC(=O)Nc1ccc2c(c1)nc(CCN1CCCCC1)n2C | 5% | 1% | -1 | 0% | -10 | 66%
C/C(=N/NC(=O)c1nnn(-c2nonc2N)c1-c1ccccc1)c1ccncc1 | 8% | 2% | -3 | 17% | -15 | 7.4µM*
CCN(CC)C(=O)CSc1ncnc2sc(-c3ccccc3)cc12 | -4% | -16% | 34 | 64% | 36 | nt
Cn1c(CN2CCCCC2)nc2cc(NC(=O)c3cccs3)ccc21 | 3% | 1% | 28* | 10µM* | 43* | -27%
COc1cccc(C(=O)N/N=C(\C)CC(=O)Nc2ccc(N(C)C)cc2)c1 | -48% | 1% | 41* | -50% | 57 | 5%
CCc1ccc(C2C(C(C)=O)=C(C(=O)OC)Nc3nnnn32)cc1 (stereo not given) | 6% | 17% | 1 | -17% | -3 | 5.2µM*
Oc1cc2c(cc1CN1CCN(c3ccc(F)cc3)CC1)OCO2 | -4% | 1% | -6 | ? | -13 | 0%
COc1ccc(/C(C)=N/NS(=O)(=O)c2ccccc2)c(OC)c1 | nt | -3% | 5 | ? | 5 | 1%
O=C(Nc1cccc(-n2cnnn2)c1)C1CCCN(Cc2cccc(C(F)(F)F)c2)C1 (stereo not given) | 9% | -2% | 1 | 15µM* | -9 | -24%
CN(C)/C=N/c1c(C#N)cnn1-c1ccccc1 | -16% | -1% | -1 | nt | -8 | nt
Cc1nc(SCC(=O)NC(=O)NC(C)C)nc(C)c1C | 5% | 1% | 1 | 25% | -14 | 35%
Cc1ccc(-c2nc(Nc3ccccc3)n[nH]2)cc1 | -12% | -10% | 43* | 352% | 83* | nt
O=C1C(=O)N(CCO)C(c2ccc(Br)cc2)/C1=C(\O)c1ccccc1 (stereo not given) | 12% | -3% | 1 | 34% | -10 | -99%
C=C(C)CSc1nc(N)c2c(C)c(C)sc2n1 | -6% | 20% | 19* | 23% | 48 | nt
CCOC(=O)c1c(C)[nH]c(C(=O)COC(=O)c2[nH]c(C)c(C(C)=O)c2C)c1C | 4% | -2% | -2 | 1% | -11 | nt
c1ccc(CCCc2nc(-c3cccnc3)no2)cc1 | -17% | -8% | 19* | 5% | 43* | ?
Cc1ccc(Cn2cnc3sc4c(c3c2=O)CCC4)c(C)c1 | 0% | 0% | -1 | ? | -2 | 1.9µM*
Cn1c(N2C(=O)CC(Cc3ccccc3)C2=O)nc2ccccc21 (stereo not given) | -9% | 4% | -2 | 11% | 19 | 1.7µM*
CC(=O)Nc1ccc(C2CC(c3ccc(Cl)cc3)=NN2c2ccccc2)cc1 (stereo not given) | 1% | -7% | 9 | nt | -5 | 4.7µM*
O=C(CSCc1ccccn1)Nc1ccccc1 | -3% | 4% | 22* | 74% | 38* | nt
COc1ccc(CC(=O)NCc2ccccn2)cc1OC | -2% | -1% | -5 | 10µM* | -6 | 4.7µM*
